Source: PubChem BioAssay (NCI)
Compounds without any hit were thinned out: in the full panel of roughly 83,000, 20% have a hit.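 Method: cells in 96-well plates; compound added at one concentration; 48 h incubation; percent growth measured; values under 10 scored active.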 The source made the active and inactive calls.

system: RPMI-8226 leukemia; assay: NCI-60 one-dose screen, 48 h (100 = growth as untreated, 0 = no growth, -100 = all killed); conditions: 10 µM

SMILES	growth
CCCCOC(OCCCC)c1ccccc1	110% (inactive)
O=C(O)c1cccc([N+](=O)[O-])c1O	107% (inactive)
O=C1c2ccccc2C(=O)N1OCc1ccccc1	102% (inactive)
C[C@@H](c1ccccc1)[C@@H](C(=O)O)c1ccccc1	99.7% (inactive)
CC1=CC(C)(C)NC(=S)N1c1ccc(S(=O)(=O)O)c2cccc(S(=O)(=O)O)c12	113% (inactive)
CC(=O)OC(OC(C)=O)C1CCCO1 (stereo not drawn)	114% (inactive)
c1ccc2c(N3CCCCC3)ncnc2c1	66.9% (inactive)
S=c1nn[nH]c2ccccc12	117% (inactive)
O=[N+]([O-])c1ccc(Sc2ccncn2)c([N+](=O)[O-])c1	40% (inactive)
O=c1[nH]c(O)c(/C=C2/C=Nc3ccccc32)[nH]1	78% (inactive)
CC1OC(Oc2c(-c3ccc(O)c(O)c3)oc3cc(O)cc(O)c3c2=O)C(O)C(O)C1O (stereo not drawn)	105% (inactive)
Cc1ccc(O)c(C(=O)c2ccccc2)c1	113% (inactive)
OCC1OC(OC2C(O)C(CO)OC2(CO)OC2OC(CO)C(O)C(O)C2O)C(O)C(O)C1O (stereo not drawn)	97.9% (inactive)
C[N+](C)(C)C(=O)c1ccccc1	111% (inactive)
O=[N+]([O-])c1ccc(Cl)c(S(=O)(=O)O)c1	100% (inactive)
Cc1cc2ccccc2c(O)c1C#N	97.4% (inactive)
COc1ncnc2c1cnn2C	107% (inactive)
NC(C(=O)O)c1ccc([N+](=O)[O-])cc1 (stereo not drawn)	116% (inactive)
CC(O)COc1ccc(-c2ccccc2)cc1 (stereo not drawn)	97.7% (inactive)
C1CNC(C2=NCCN2)=N1	109% (inactive)

SMILES	growth
CN(C)C(C)(C)CC(C)(C)C	110% (inactive)
O=[N+]([O-])c1ccc(S(=O)(=O)NN=C2CCCCC2)cc1	110% (inactive)
C[C@]12CC[C@@H]3c4ccc(OCC(=O)O)cc4CC[C@H]3[C@@H]1CCC2=O	121% (inactive)
Nc1ncnc2[nH]ncc12	8.64% (active)
CCCNc1ccc(C2=NCCCN2)cc1	98.2% (inactive)
O=C(N/N=C/c1ccccc1O)Nc1nn[nH]n1	95.6% (inactive)
Cc1ccc(CCCC(=O)O)c(C)c1	97.8% (inactive)
CC(=O)c1cc2c(cc1F)C(C)(C)CCC2(C)C	114% (inactive)
CN(c1ccccc1)c1ncnc2c1ncn2C	106% (inactive)
CCCCC1(CC)COC(CCC)OC1 (stereo not drawn)	102% (inactive)
COc1cc2c3cc1Oc1c(OC)c(OC)cc4c1C(Cc1ccc(O)c(c1)Oc1ccc(cc1)CC3N(C)CC2)N(C)CC4 (stereo not drawn)	-27.4% (active)
CCC(C#N)(CC)c1ccccc1	104% (inactive)
FC(F)(F)c1ccc2c(c1)N(CCCN1CCN(C3CC3)CC1)c1ccccc1S2	51.9% (inactive)
CC1NC(=O)NC1CCCCCC(=O)O (stereo not drawn)	84% (inactive)
COS(=O)(=O)c1ccc(Br)cc1	111% (inactive)
O=[N+]([O-])c1cccc(N=Nc2ccc(O)cc2O)c1	29.6% (inactive)
Cc1cc(OCCO)cc(C)c1Cl	102% (inactive)
Cc1cc(O)ccc1O	59.5% (inactive)
CCOc1ccc(Br)cc1/C=N\N=C\c1cc(Br)ccc1OCC	95.5% (inactive)

system: OVCAR-8 ovarian; assay: as above; conditions: 10 µM

SMILES	growth
CCCCOC(OCCCC)c1ccccc1	108% (inactive)
O=C(O)c1cccc([N+](=O)[O-])c1O	113% (inactive)
O=C1c2ccccc2C(=O)N1OCc1ccccc1	105% (inactive)
C[C@@H](c1ccccc1)[C@@H](C(=O)O)c1ccccc1	98.2% (inactive)
CC1=CC(C)(C)NC(=S)N1c1ccc(S(=O)(=O)O)c2cccc(S(=O)(=O)O)c12	114% (inactive)
CC(=O)OC(OC(C)=O)C1CCCO1 (stereo not drawn)	103% (inactive)
c1ccc2c(N3CCCCC3)ncnc2c1	94.4% (inactive)
S=c1nn[nH]c2ccccc12	103% (inactive)
O=[N+]([O-])c1ccc(Sc2ccncn2)c([N+](=O)[O-])c1	102% (inactive)
O=c1[nH]c(O)c(/C=C2/C=Nc3ccccc32)[nH]1	98.1% (inactive)
CC1OC(Oc2c(-c3ccc(O)c(O)c3)oc3cc(O)cc(O)c3c2=O)C(O)C(O)C1O (stereo not drawn)	106% (inactive)
Cc1ccc(O)c(C(=O)c2ccccc2)c1	111% (inactive)
OCC1OC(OC2C(O)C(CO)OC2(CO)OC2OC(CO)C(O)C(O)C2O)C(O)C(O)C1O (stereo not drawn)	113% (inactive)
C[N+](C)(C)C(=O)c1ccccc1	113% (inactive)
O=[N+]([O-])c1ccc(Cl)c(S(=O)(=O)O)c1	104% (inactive)
Cc1cc2ccccc2c(O)c1C#N	99.7% (inactive)
COc1ncnc2c1cnn2C	103% (inactive)
NC(C(=O)O)c1ccc([N+](=O)[O-])cc1 (stereo not drawn)	112% (inactive)
CC(O)COc1ccc(-c2ccccc2)cc1 (stereo not drawn)	108% (inactive)
C1CNC(C2=NCCN2)=N1	102% (inactive)

SMILES	growth
CN(C)C(C)(C)CC(C)(C)C	109% (inactive)
O=[N+]([O-])c1ccc(S(=O)(=O)NN=C2CCCCC2)cc1	101% (inactive)
C[C@]12CC[C@@H]3c4ccc(OCC(=O)O)cc4CC[C@H]3[C@@H]1CCC2=O	109% (inactive)
Nc1ncnc2[nH]ncc12	6.29% (active)
CCCNc1ccc(C2=NCCCN2)cc1	95.4% (inactive)
O=C(N/N=C/c1ccccc1O)Nc1nn[nH]n1	101% (inactive)
Cc1ccc(CCCC(=O)O)c(C)c1	97.4% (inactive)
CC(=O)c1cc2c(cc1F)C(C)(C)CCC2(C)C	104% (inactive)
CN(c1ccccc1)c1ncnc2c1ncn2C	102% (inactive)
CCCCC1(CC)COC(CCC)OC1 (stereo not drawn)	101% (inactive)
COc1cc2c3cc1Oc1c(OC)c(OC)cc4c1C(Cc1ccc(O)c(c1)Oc1ccc(cc1)CC3N(C)CC2)N(C)CC4 (stereo not drawn)	7.71% (active)
CCC(C#N)(CC)c1ccccc1	107% (inactive)
FC(F)(F)c1ccc2c(c1)N(CCCN1CCN(C3CC3)CC1)c1ccccc1S2	46.9% (inactive)
CC1NC(=O)NC1CCCCCC(=O)O (stereo not drawn)	94.8% (inactive)
COS(=O)(=O)c1ccc(Br)cc1	98.6% (inactive)
O=[N+]([O-])c1cccc(N=Nc2ccc(O)cc2O)c1	74.3% (inactive)
Cc1cc(OCCO)cc(C)c1Cl	106% (inactive)
Cc1cc(O)ccc1O	104% (inactive)
CCOc1ccc(Br)cc1/C=N\N=C\c1cc(Br)ccc1OCC	95.6% (inactive)
